# Shown are actives, neighbours in structure and some others; about 18% of the full set was active somewhere.
# DT40 TDP1 no CPT = qHTS for Inhibitors of human tyrosyl-DNA phosphodiesterase 1 (TDP1): qHTS in cells in absence of CPT. AID 686978, 2013. DT40 Tdp1-/- hTDP1 cells, no CPT, ATP luminescence, 48 h. hit rate 15% among 420,000. Potency, µM (series often up to 46.2 µM), most hits filed as inhibitors; further: nearly all actives have a fitted effect of over 55% in size
#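 DT40 Tdp1-/-;hTDP1 cells, no CPT (DMSO vehicle only), 400 cells/well; compounds pin-transferred; ≥48 hr, 37 °C; CellTiter-Glo 30 min RT dark, luminescence read.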
# TDP1 cell CPT = DT40-hTDP1 cell growth loss with CPT; chicken DT40 Tdp1-/-;hTDP1 cells + 20 nM CPT, ATP luminescence, 48 h; hit rate 12% among 420,000; Potency, µM (top dose mostly 46.2 µM), usual class: inhibitors; further: nearly all actives have a fitted effect of over 55% in size
#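 Chicken DT40 Tdp1-/- cells stably complemented with human TDP1 were seeded at 400 cells/well in medium containing 20 nM camptothecin, exposed to pin-transferred compounds, and grown at 37 °C for at least 48 hr. Viability was read as ATP luminescence.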
# TDP1 inh = inhibitors of human tyrosyl-DNA phosphodiesterase TDP1. Potency, µM (highest dose often 130 µM), most hits filed as inhibitors. hit rate 0.28% among 350,000. Q9NUW8. recombinant TDP1, AlphaScreen DNA substrate cleavage; further: nearly all actives have a fitted effect of over 40% in size
# Target sequence (Q9NUW8 whole entry, looked up): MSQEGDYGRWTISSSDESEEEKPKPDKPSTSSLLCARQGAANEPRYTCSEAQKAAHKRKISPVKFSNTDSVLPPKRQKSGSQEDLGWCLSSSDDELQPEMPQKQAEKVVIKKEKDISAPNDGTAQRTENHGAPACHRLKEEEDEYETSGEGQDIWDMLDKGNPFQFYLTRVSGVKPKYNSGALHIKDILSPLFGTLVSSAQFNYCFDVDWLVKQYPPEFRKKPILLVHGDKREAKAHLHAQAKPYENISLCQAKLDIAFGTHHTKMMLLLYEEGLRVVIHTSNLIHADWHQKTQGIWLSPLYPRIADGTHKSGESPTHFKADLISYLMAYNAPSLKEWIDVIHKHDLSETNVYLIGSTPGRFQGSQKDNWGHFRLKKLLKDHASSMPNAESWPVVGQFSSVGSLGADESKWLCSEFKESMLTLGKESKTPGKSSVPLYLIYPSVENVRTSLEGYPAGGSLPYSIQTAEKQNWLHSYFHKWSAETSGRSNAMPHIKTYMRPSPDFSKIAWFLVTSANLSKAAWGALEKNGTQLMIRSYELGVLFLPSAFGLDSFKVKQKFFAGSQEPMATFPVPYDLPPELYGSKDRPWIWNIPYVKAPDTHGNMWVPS
#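 Here, a 5' biotin and 3' phosphotyrosine-FITC DNA oligonucleotide reports Tdp1 activity: intact substrate bridges AlphaScreen beads, while cleavage leaves a 3' phosphate and drops signal. All incubations at room temperature.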
# HepG2 tox = HepG2 cytotoxicity, counter-screen for TGF-b inhibitors | HepG2 CAGA-GFP viability, ATP luminescence, 18 h | Potency, µM (top dose mostly 46.1 µM), usual class: cytotoxic | hit rate 0.76% among 410,000 | AID 588856
#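 CellTiter-Glo luminescence gave cytotoxicity after 18 hours at 37 degrees C. The cells were HepG2 CAGA-GFP in 1% FBS DMEM, stimulated with 500 pg/mL TGF-beta after compound addition. %Activity was normalised to no-cell wells (complete cell-killing) and DMSO (no toxicity), and curves were fitted and classified.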
# IL1B secr inh = inhibitors of inflammasome signaling (IL-1 beta secretion); AID 743279; hit rate 4.7% among 360,000; activity change, % at 57.5 µM; THP-1 LPS/ATP IL-1B secretion, AlphaLISA, 16 h; active compounds read low; in the data active means activity change below about -50%; inconclusive means mostly about -30% to -49%
#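 Secreted IL-1B measured by AlphaLISA bead assay after 16 h compound exposure of THP-1 cells; compounds (final up to 57.5 uM) added 1 h before LPS (250 ng/mL) and ATP (1.25 mM) stimulation; lower signal means less secretion.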
# TGFb inhibitor = blocks TGF-b signaling | HepG2 CAGA-GFP TGF-b/SMAD3 reporter, GFP fluorescence, 18 h; TGF-beta stimulated, 500 pg/mL final | Potency, µM (highest dose often 46.1 µM), hits mostly inhibitors | hit rate 1.2% among 410,000 | AID 588855; further: nearly all actives have a fitted effect of over 65% in size
#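 First, reporter cells (HEPG2 CAGA-GFP) rested 2 h at 37 degrees C. Next, compounds were pinned in and TGF-beta added to 500 pg/mL final. After 18 h, GFP was imaged per cell and summed per well.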
# Hits are given with their value; – = inactive; ? = inconclusive; · = no result given; [ ] = another dose, or the depositor's remark. Unless noted, the call rests on the fitted dose curve; in most records, active means well fitted curve in the direction sought with a large enough effect; inconclusive means small, poorly fitted or top-dose-only effect, or another doubt; inactive means no such curve, though single readings can be large; an effect the other way counts as inactive or inconclusive.
SMILES,DT40 TDP1 no CPT,TDP1 cell CPT,TDP1 inh,HepG2 tox,IL1B secr inh,TGFb inhibitor
O=C(O)CC1c2ccccc2C=Cc2ccccc21,–,–,–,–,–,–
O=C(CNc1cccc(Br)c1)Nc1ccc(S(=O)(=O)N2CCCCC2)cc1,?,20.6µM,·,–,–,?
Clc1cccc(CN2CCN(Cc3ccco3)CC2)c1,–,–,·,–,–,–
CC(=O)Nc1ccc(NC(=O)C2(C)Cc3c(-c4ccccc4)ccnc3O2)cc1 (stereo not given),–,?,·,–,–,–
COc1ccc2c(c1)C1OCCC1C(c1ccco1)N2 (stereo not given),?,23.1µM,·,–,?,–
COc1cccc(/C=C2\SC(=S)N(CCCC(=O)N3CCCCC3CCO)C2=O)c1 (stereo not given),16.4µM,?,–,–,-70.2,?
COc1ccc(C(=O)N2CCCC(Nc3ccc(C(C)C)cc3)C2)c(OC)n1 (stereo not given),23µM,?,–,–,–,–
Cc1c(C(=O)c2ccc(F)cc2)c2ccccn2c1CCc1ccccn1,?,?,–,–,-86,–
COC(=O)C[C@H]1CC[C@@H](NC(=O)c2ccncc2)[C@@H](CO)O1,–,–,·,·,–,·
CCc1ccc2c(c1)NC(c1cccnc1)=NC(c1ccc(C(C)(C)C)cc1)=N2,?,18µM,–,–,·,?
COCCNc1nc(NCc2cccc(OC)c2)c2sccc2n1,18µM,15µM,·,–,–,–
CCC(=O)Nc1ccccc1C(=O)OCC(=O)c1cccc2ccccc12,–,?,–,–,–,–
Cc1csc(NC(=O)Cc2nn(C)c(=O)c3ccccc23)n1,8.2µM,10µM,–,–,–,–
CCC/C=C/c1ccc(CN2C(C(C)C)C(=O)N(Cc3cn(CC4CCCCC4)nn3)CCS2(=O)=O)cc1 (stereo not given),11.6µM,16.4µM,·,–,–,?
O=c1[nH]c2ccc(NCc3ccc(F)cc3)cc2[nH]1,?,–,–,–,–,–
COc1cc2oc(=O)ccc2cc1-c1c(OC)ccc2ccc(=O)oc12,?,?,–,–,–,–
COC(c1ccc(Cl)cc1)(c1ccc(Cl)cc1)C(Oc1nc(C)cc(C)n1)C(=O)O (stereo not given),14.6µM,?,·,–,–,–
Cc1ccccc1OCC(=O)Nc1ccccc1NC(=O)c1ccco1,–,–,–,–,–,–
COc1cc(=O)n2c(c1C(=O)NC(C)c1ccco1)CCN(Cc1ccc3nsnc3c1)CC2 (stereo not given),–,–,·,·,·,·
Cc1ccc(C)c(NC(=O)CSc2nc3c([nH]c4ccccc43)c(=O)n2-c2ccc(F)cc2)c1,13µM,14.6µM,–,–,·,–
CCN(CC)C(=O)Oc1nnc(SC(C)C)n1-c1ccc(Cl)cc1,?,?,·,–,–,–
CC(C)CCn1c(SC(C)C#N)nc2ccccc2c1=O (stereo not given),?,?,–,–,·,–
CCOC(=O)c1c(C)nn(-c2ccc(NC(=O)c3c(C)noc3C)cc2)c1C,?,?,·,–,–,–
CCOC(=O)C(NC(=O)CCl)(Nc1sc(C)c(CC)c1C#N)C(F)(F)F (stereo not given),6.51µM,?,–,–,-106.9,?
COc1ccc(NS(=O)(=O)c2ccc3c(c2)CC(C)N3C(=O)C2CCC2)cc1OC (stereo not given),0.651µM,1.03µM,–,–,·,–
SMILES,DT40 TDP1 no CPT,TDP1 cell CPT,TDP1 inh,HepG2 tox,IL1B secr inh,TGFb inhibitor
Cc1cc(C)cc(NC(=O)N2CCNC(=O)C2CC(=O)Nc2cc(Cl)ccc2Cl)c1 (stereo not given),?,?,–,–,-57,–
COc1ccc(-c2sc3ccc(OC)cc3c2-c2ccc(O)cc2)cc1,?,?,–,–,-63,?
Cc1cnc(C(=O)OC(C)C(=O)Nc2ccccc2-c2ccccc2)cn1 (stereo not given),–,–,·,–,–,–
Cc1csc(Nc2cccc3ccccc23)n1,–,–,–,–,–,–
CCOC(=O)c1oc2c(c1C)-c1nn(Cc3ccc(Cl)cc3)cc1CC2,20.6µM,16.4µM,–,–,·,·
CCCCN(CC)CCNC(=O)c1ccc2c(Cl)c3c(nc2c1)CCC3,16µM,?,·,–,?,–
Cc1c(Cl)cccc1NS(=O)(=O)c1ccccc1,–,–,·,–,–,–
Cn1cc(CCC(=O)NCCCc2ccccc2)c2ccccc21,?,–,·,–,–,–
COc1ccc(-n2c(SCC(=O)NCC3CCCO3)nc3c([nH]c4ccccc43)c2=O)cc1 (stereo not given),–,–,–,–,–,–
Cc1cc(C)c(NC(=O)Cn2c(=O)n(-c3cccc(C(F)(F)F)c3)c(=O)c3c(C)c(C)sc32)c(C)c1,–,–,–,–,·,–
COc1cccc(CN(C)C(=O)Cn2cc(C)c(=O)[nH]c2=O)c1,–,–,·,–,–,–
N#Cc1cccc(-c2nc3cnc(Oc4cccc(Cl)c4)nc3n(C3CC3)c2=O)c1,–,–,·,·,·,·
COc1ccc(/C=C/C(=O)c2ccc(C)s2)cc1,?,?,–,·,·,·
COc1ccc(C)cc1NC(=O)CNC(=O)c1sc2ccccc2c1Cl,?,?,–,–,–,–
CCCc1c(-c2cccc(F)c2)ncn1Cc1ccccc1OC,8.2µM,9.2µM,·,·,–,·
COc1cccc(S(=O)(=O)Nc2ccc3c(c2)[C@H]2C[C@H](CC(=O)N[C@@H](C)c4ccccc4)O[C@H](CO)[C@H]2O3)c1,14.6µM,?,·,–,–,–
Cc1cccn2c(=O)c(/C=C(\C#N)C(=O)NC3CCS(=O)(=O)C3)c(N3CCC(C)CC3)nc12 (stereo not given),?,?,–,–,–,–
O=C(COc1ccc2oc3c(c2c1)CCCC3)Nc1cccc(Br)c1,20.6µM,?,·,–,·,?
CC(=NNC(=S)N1CC2CCC(CC2)C1)c1ccncn1,0.0291µM,0.0366µM,·,–,–,?
Cc1ccc2cc(CNC(C)c3cccc4ccccc34)c(N3CCC(O)CC3)nc2c1 (stereo not given),–,–[9.04 µM],·,·,·,·

# From PubChem
